{
  "source": "paper PMC4336329",
  "about": "(PLoS ONE, 2015)",
  "note": "Hit rate of the full screen: of about 310,000 compounds, about 14,000 (4.5%) showed an effect of 50% or more. Effects have a minus sign here. What follows is part of a selection rich in strong results, with near analogues and random picks from the rest.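 Further: peak tail current of the secondary pulse compared with the same well before compound.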",
  "data": [
    {"target": "human ether-à-go-go-related gene (hERG) potassium channel (human, UniProt Q12809)", "sequence (Q12809 whole entry, looked up)": "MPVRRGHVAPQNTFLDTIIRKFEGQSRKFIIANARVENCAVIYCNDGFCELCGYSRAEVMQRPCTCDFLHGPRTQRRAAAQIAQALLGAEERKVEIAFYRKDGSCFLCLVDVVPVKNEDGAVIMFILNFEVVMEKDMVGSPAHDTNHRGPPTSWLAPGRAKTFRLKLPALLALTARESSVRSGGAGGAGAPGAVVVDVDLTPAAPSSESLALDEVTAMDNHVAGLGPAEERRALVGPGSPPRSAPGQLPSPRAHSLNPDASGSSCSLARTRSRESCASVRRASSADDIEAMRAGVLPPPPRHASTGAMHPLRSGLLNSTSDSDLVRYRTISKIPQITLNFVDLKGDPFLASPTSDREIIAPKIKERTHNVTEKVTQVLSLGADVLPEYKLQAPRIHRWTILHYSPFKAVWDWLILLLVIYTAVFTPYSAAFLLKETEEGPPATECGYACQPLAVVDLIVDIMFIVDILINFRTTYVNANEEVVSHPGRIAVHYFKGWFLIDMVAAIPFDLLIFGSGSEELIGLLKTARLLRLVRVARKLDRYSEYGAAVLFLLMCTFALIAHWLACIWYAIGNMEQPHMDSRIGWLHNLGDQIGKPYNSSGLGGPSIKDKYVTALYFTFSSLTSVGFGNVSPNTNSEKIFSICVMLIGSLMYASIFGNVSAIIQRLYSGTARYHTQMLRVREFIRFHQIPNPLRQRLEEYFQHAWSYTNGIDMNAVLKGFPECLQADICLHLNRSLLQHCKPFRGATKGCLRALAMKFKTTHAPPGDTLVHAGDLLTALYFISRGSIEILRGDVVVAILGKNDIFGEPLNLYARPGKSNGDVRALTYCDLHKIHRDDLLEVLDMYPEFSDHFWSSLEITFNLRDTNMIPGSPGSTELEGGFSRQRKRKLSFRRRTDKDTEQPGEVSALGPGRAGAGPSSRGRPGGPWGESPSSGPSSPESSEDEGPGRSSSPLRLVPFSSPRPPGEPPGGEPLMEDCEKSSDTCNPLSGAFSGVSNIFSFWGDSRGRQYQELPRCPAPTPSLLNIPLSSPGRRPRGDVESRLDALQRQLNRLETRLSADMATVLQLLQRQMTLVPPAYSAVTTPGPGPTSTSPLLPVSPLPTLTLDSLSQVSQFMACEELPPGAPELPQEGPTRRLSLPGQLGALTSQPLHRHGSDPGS", "assay": "primary screen, population patch clamp on CHO cells stably expressing hERG; higher = less effect of the substance", "units": {"hERG current change (%, negative = inhibition) at 10uM": "%"}, "values": [
      {"smiles": "O=C(CN(c1cccc([N+](=O)[O-])c1)S(=O)(=O)c1ccccc1)N1CCCCC1", "hERG current change (%, negative = inhibition) at 10uM": -24.8},
      {"smiles": "CN1CCN(C(=O)CCN2C(=O)c3ccccc3C2=O)CC1", "hERG current change (%, negative = inhibition) at 10uM": 14.7},
      {"smiles": "CC(C)(C)NC(=O)CN(C(=O)CCC(=O)Nc1nccs1)c1ccc(F)cc1", "hERG current change (%, negative = inhibition) at 10uM": 12.6},
      {"smiles": "C=CCOc1ccccc1CN1CCSCC1", "hERG current change (%, negative = inhibition) at 10uM": -11.2},
      {"smiles": "Cc1cc(NC(=O)c2ccc([N+](=O)[O-])cc2)n(CCC#N)n1", "hERG current change (%, negative = inhibition) at 10uM": 11},
      {"smiles": "O=S(=O)(NCC1CCCO1)c1ccc(S(=O)(=O)N(Cc2ccc(F)cc2)C2CCCCC2)cc1", "note": "(stereo not drawn)", "hERG current change (%, negative = inhibition) at 10uM": -2.39},
      {"smiles": "CCOc1cc(N2CCOCC2)c(OCC)cc1NC(=O)CN1CCC(Cc2ccccc2)CC1", "hERG current change (%, negative = inhibition) at 10uM": -3.67},
      {"smiles": "COCCNC(=O)C1CC2Cn3c(nc4cc(Cl)c(Cl)cc43)C2N1C", "note": "(stereo not drawn)", "hERG current change (%, negative = inhibition) at 10uM": -26.5},
      {"smiles": "CCOc1ccc(N(C(=O)c2cnsn2)C(C(=O)NC2CCCCC2)c2ccncc2)cc1", "note": "(stereo not drawn)", "hERG current change (%, negative = inhibition) at 10uM": -69.4},
      {"smiles": "Cc1ccc(Oc2ccc(NC(=O)Cn3ccsc3=N)cc2)cc1.Cl", "hERG current change (%, negative = inhibition) at 10uM": -45.1},
      {"smiles": "Cc1cc(Oc2ccc(C#N)cc2)nc(NCc2ccccc2)n1", "hERG current change (%, negative = inhibition) at 10uM": 2.36},
      {"smiles": "O=C(COc1ccc(Cl)cc1)NNC(=O)CSc1nncs1", "hERG current change (%, negative = inhibition) at 10uM": 8.43},
      {"smiles": "COc1ccc(-n2c(O)c(C(C)=NCCc3c[nH]c4ccccc34)c(=O)[nH]c2=O)cc1", "hERG current change (%, negative = inhibition) at 10uM": 14.6},
      {"smiles": "c1ccc(-c2cc3c(nn2)CCc2nonc2-3)cc1", "hERG current change (%, negative = inhibition) at 10uM": 0.384},
      {"smiles": "COc1ccc(C(=O)Nc2ccc3nc(N4CCCCC4)cc(C)c3c2)c(OC)c1", "hERG current change (%, negative = inhibition) at 10uM": 4.06},
      {"smiles": "CC(C)C[C@@H](CO)N1CCN(CCc2ccccc2)CCC1=O", "hERG current change (%, negative = inhibition) at 10uM": -23},
      {"smiles": "CCOC(=O)C1(Cc2ccc(Cl)cc2)CCN(Cc2ccon2)CC1", "hERG current change (%, negative = inhibition) at 10uM": -49.5},
      {"smiles": "COc1ccc(C(=O)N2CCN(C(=O)Cc3ccccc3)CC2)cc1OC", "hERG current change (%, negative = inhibition) at 10uM": 5.3},
      {"smiles": "COc1ccc(-c2nnnn2-c2ccccc2OC)cc1", "hERG current change (%, negative = inhibition) at 10uM": -9.02},
      {"smiles": "COc1ccc(C(=O)N/C(=C\\c2cccc([N+](=O)[O-])c2)C(=O)Nc2cccc(C(=O)O)c2)cc1", "hERG current change (%, negative = inhibition) at 10uM": 5.3},
      {"smiles": "CC(C)CNc1nc(S(=O)(=O)c2ccccc2)c(Cl)s1", "hERG current change (%, negative = inhibition) at 10uM": -11.5},
      {"smiles": "CCCCC[n+]1ccn(C2=C([O-])c3ccccc3C(=O)/C2=N\\S(=O)(=O)c2ccc(Br)cc2)c1", "hERG current change (%, negative = inhibition) at 10uM": -39.1},
      {"smiles": "CCOC(=O)C1CCCN(CCC(=O)Nc2ccc(Br)cc2)C1.Cl", "note": "(stereo not drawn)", "hERG current change (%, negative = inhibition) at 10uM": -66.7},
      {"smiles": "COc1ccc(CCN(C(=O)c2snc(C(N)=O)c2N)C(C)C(=O)NC2CCCCC2)cc1OC", "note": "(stereo not drawn)", "hERG current change (%, negative = inhibition) at 10uM": -13.9},
      {"smiles": "Cn1c(-c2cccc([N+](=O)[O-])c2)cnc1NCc1ccc(C#N)cc1.O=C(O)C(=O)O", "hERG current change (%, negative = inhibition) at 10uM": -75},
      {"smiles": "Cc1ccc(C2=NN(CC(=O)NCCC(C)C)C(=O)CC2)cc1", "hERG current change (%, negative = inhibition) at 10uM": 4.58},
      {"smiles": "Cc1nc2sc(C(c3cccs3)N3CCN(Cc4ccccc4)CC3)c(O)n2n1", "note": "(stereo not drawn)", "hERG current change (%, negative = inhibition) at 10uM": -81.2},
      {"smiles": "COc1ccc(OC)c(NC(=O)Cn2c(CCC(=O)O)ccc2-c2ccccc2)c1", "hERG current change (%, negative = inhibition) at 10uM": -5.33},
      {"smiles": "CC(=O)c1ccc(N2CCN(C(=O)c3cc4c(-c5ccccc5F)nn(C)c4s3)CC2)cc1", "hERG current change (%, negative = inhibition) at 10uM": -20.7},
      {"smiles": "O=C(c1cccnc1)N1N=C(C2CCCCC2)CC1(O)C(F)(F)F", "note": "(stereo not drawn)", "hERG current change (%, negative = inhibition) at 10uM": -0.742},
      {"smiles": "Cc1ccccc1C(=O)NC1CCN(Cc2nnnn2Cc2ccc(F)cc2)CC1", "hERG current change (%, negative = inhibition) at 10uM": -40.9},
      {"smiles": "Cc1cc(N2CCN(S(=O)(=O)c3ccc(Cl)c(Cl)c3)CC2)c2ccccc2n1", "hERG current change (%, negative = inhibition) at 10uM": -45.3},
      {"smiles": "O=C(c1ccc2c3c(cccc13)CC2)C1CCCN(C(=O)c2ccc(=O)[nH]c2)C1", "note": "(stereo not drawn)", "hERG current change (%, negative = inhibition) at 10uM": 4.99},
      {"smiles": "OC(COc1cccc2ccccc12)CN1CCN(c2ccccc2)CC1", "note": "(stereo not drawn)", "hERG current change (%, negative = inhibition) at 10uM": -33.2},
      {"smiles": "Cn1c(Cc2ccccc2)nnc1SCC(=O)N1CCN(c2ccccc2)CC1", "hERG current change (%, negative = inhibition) at 10uM": -14.5},
      {"smiles": "CCOC(=O)c1ccc(NC(=O)N2C3CCCC2CC(NC(C)=O)C3)cc1", "note": "(stereo not drawn)", "hERG current change (%, negative = inhibition) at 10uM": -11.6},
      {"smiles": "CCCOc1cccc(NC(=O)c2c(-c3ccccc3)noc2C)c1", "hERG current change (%, negative = inhibition) at 10uM": -8.81},
      {"smiles": "Cc1ccc(C)c(Cn2nnc3c(=O)[nH]c(C4CCCN(C(=O)C5CCCCC5)C4)nc32)c1", "note": "(stereo not drawn)", "hERG current change (%, negative = inhibition) at 10uM": -51.5},
      {"smiles": "O=C(C[n+]1cc(-c2ccc(F)cc2)n2c1CCC2)OCc1ccccc1.[Br-]", "hERG current change (%, negative = inhibition) at 10uM": -11.9},
      {"smiles": "C(#Cc1ccccc1)C[N+]1(CC#Cc2ccccc2)CCCC1.[Br-]", "hERG current change (%, negative = inhibition) at 10uM": -55.5},
      {"smiles": "CC(=O)N1CCN(c2ccccc2NC(=O)c2cccs2)CC1", "hERG current change (%, negative = inhibition) at 10uM": -43.8},
      {"smiles": "Oc1c(C(c2cccs2)N2CCN(c3cccc(Cl)c3)CC2)sc2ncnn12", "note": "(stereo not drawn)", "hERG current change (%, negative = inhibition) at 10uM": -26.5},
      {"smiles": "COc1ccc(OC)c(/C=C/C(=O)OCC(=O)Nc2ccc3c(c2)OCCO3)c1", "hERG current change (%, negative = inhibition) at 10uM": 15.9},
      {"smiles": "CN(C)C=Nc1ncc2c3ccccc3n(CCN(C)C)c2c1C#N", "hERG current change (%, negative = inhibition) at 10uM": -15.7},
      {"smiles": "CC(C)NC(=O)C1CCN(C2CCN(Cc3nc4ccccc4s3)CC2)CC1", "hERG current change (%, negative = inhibition) at 10uM": -65.2},
      {"smiles": "CCc1cc(Cl)c(OC)c(C(=O)NC[C@@H]2CCCN2CC)c1O.Cl", "hERG current change (%, negative = inhibition) at 10uM": -59.2},
      {"smiles": "CCN(c1ccc(OC)cc1)S(=O)(=O)c1ccc2c(c1)CC(C)N2C(=O)C1CC1", "note": "(stereo not drawn)", "hERG current change (%, negative = inhibition) at 10uM": 19.5},
      {"smiles": "COc1ccc(C)cc1NS(=O)(=O)c1ccc2c(c1)oc(=O)n2C", "hERG current change (%, negative = inhibition) at 10uM": 16.2},
      {"smiles": "CCN(c1cccc(C)c1)S(=O)(=O)c1ccc2c(c1)NC(=O)CCS2", "hERG current change (%, negative = inhibition) at 10uM": 8.09},
      {"smiles": "CCn1cc(CN2CCC(C(=O)Nc3cccc(-c4cccc(F)c4)c3)CC2)cn1", "hERG current change (%, negative = inhibition) at 10uM": -66.4},
      {"smiles": "C/C(=N/NC(=O)c1ccc2c(c1)OCO2)c1cccc([N+](=O)[O-])c1", "hERG current change (%, negative = inhibition) at 10uM": -10.1},
      {"smiles": "C/C(=N\\NC(=O)C1(C)CC1(Br)Br)c1ccc(NC(=O)c2ccc(C)o2)cc1", "note": "(stereo not drawn)", "hERG current change (%, negative = inhibition) at 10uM": -8.92},
      {"smiles": "N#Cc1cc2c(nc1SCC(=O)Nc1ccc(Cl)cc1)C1CCN2CC1", "hERG current change (%, negative = inhibition) at 10uM": -7.69},
      {"smiles": "Cc1ccnc(NC(=O)CCC(=O)N(CC(=O)NC(C)(C)C)C2CCCC2)c1", "hERG current change (%, negative = inhibition) at 10uM": 1},
      {"smiles": "CCN1CCCC1CNC(=O)C(=O)Nc1ccccc1OC", "note": "(stereo not drawn)", "hERG current change (%, negative = inhibition) at 10uM": -15},
      {"smiles": "COc1cc(NC(=O)c2ccccc2Cl)c(OC)cc1NC(=O)CN1CCOCC1", "hERG current change (%, negative = inhibition) at 10uM": -3.34},
      {"smiles": "Cc1nn(-c2ccccc2)c(C)c1/C=N\\NS(=O)(=O)c1ccc(Cl)cc1", "hERG current change (%, negative = inhibition) at 10uM": -17.7},
      {"smiles": "c1ccc(CC2CCN(C3=Nc4cccc5cccc3c45)CC2)cc1", "hERG current change (%, negative = inhibition) at 10uM": -80},
      {"smiles": "Cc1ccc2cc(C#N)c(N3CCN(C(=O)c4ccccc4)CC3)nc2c1", "hERG current change (%, negative = inhibition) at 10uM": -67.1},
      {"smiles": "CN1CCC(N(CCc2ccccc2)C(=O)CCC(=O)O)CC1", "hERG current change (%, negative = inhibition) at 10uM": -1.87}
    ]}
  ]
}
